Assay outcomes (PubChem)
Sampled rows, rich in hits. Any-hit rate of the full collection: about 4%.
CF NFkB inh – inhibitors of PAF-induced NF-kB signaling, primary screen, cell-based, GFP fluorescence, uHTS | AID 588850, 2011 | KKLEB NF-kB-GFP reporter, GFP fluorescence overnight | 360,000 compounds, 0.86% hits | inhibition, % at 5 µM;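 active = at least 50% inhibition at 5 µM, scaled per plate between neutral and stimulator controls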;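 also: PAF is a Pseudomonas aeruginosa culture filtrate used as stimulus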
TROY NFkB inh – inhibitors of TROY-driven NF-kB signaling, primary screen, Q293 LMP1-TROYcd cells, NF-kB luciferase, uHTS | 360,000 compounds, 0.98% hits | Q293 LMP1-TROYcd NF-kB luciferase reporter, 4 h | inhibition, % at 10 µM;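 active = compounds whose plate-normalised and pattern-corrected inhibition of the luciferase reporter signal at the single screening dose is 50% or more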
HIF-2a block – HIF-2a reporter inhibitors, primary screen, luminescence, 786-0 RCC cells; inhibition, % at 18.8 µM; AID 624352, 2012; 786-0 RCC cells HIF-2a reporter, luciferase luminescence, overnight; 360,000 compounds, 0.72% hits;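 active = inhibition of the luminescence signal of 40% or more relative to plate controls, in a single-dose primary screen at 18.75 µM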
TWEAK-Fn14 inh – inhibitors of TWEAK-Fn14 signaling, primary screen, luciferase reporter cells, uHTS | inhibition, % at 10 µM | TWEAK-stimulated Fn14 reporter cells, luciferase luminescence, 8 h | 360,000 compounds, 2% hits; in the data active = inhibition above about 50%
KKLEB tox – cytotoxicity in KKLEB CF airway cells, primary screen, cytotoxicity control for CF NF-kB inhibitor project, cell-based, uHTS, fluorescence assay plates. activity change (cytotoxicity), % at 5 µM. AID 602141, 2011. KKLEB CF airway cells viability, ATPlite luminescence, overnight; hits give low values; cells stimulated with P. aeruginosa culture filtrate. 360,000 compounds, 0.36% hits;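 active = corrected activity change at or below -50% at 5 µM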
Peg3 promoter – Peg3 promoter-driven luciferase inhibitors, primary screen, cell-based, HeLa, luciferase luminescence. AID 588405, 2011. HeLa PEG-Prom luciferase reporter, overnight. inhibition, % at 20 µM. 360,000 compounds, 1.7% hits;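 active = inhibition of at least 50% at 20 µM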
HIF-2a inh conf – HIF-2a reporter inhibitor retest, confirmation, luminescence, 786-0 RCC cells | shares compounds with HIF-2a block | HIF-2a luciferase reporter luminescence, overnight | inhibition, % at 18.8 µM | 1,800 compounds, 56% hits | AID 651580, 2012;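 active = mean inhibition across four replicates of at least 40 percent at the single tested concentration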
HIF-1a counter – HIF-1a luciferase reporter signal reduction – MiaPaCa-2 cells, single concentration, counter-screen for HIF-2a inhibitor project, confirmation | shares compounds with HIF-2a block | inhibition, % at 18.8 µM | AID 651589, 2012 | 1,800 compounds, 72% hits | MiaPaCa-2 HIF-1a luciferase reporter, desferoxamine, overnight;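 active = mean inhibition of the reporter signal across four replicates at the single tested dose of 50% or more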
A number is an active result; n = inactive.

SMILES | CF NFkB inh | TROY NFkB inh | HIF-2a block | TWEAK-Fn14 inh | KKLEB tox | Peg3 promoter | others
CC(=O)Nc1ccc(-c2csc(NC(=O)C3CC(=O)N(c4ccc5c(c4)OCCO5)C3)n2)cc1 (stereo not drawn) | n | n | n | n | n | n
COC(=O)c1ccc2c(=O)n(CCO)c(=S)[nH]c2c1 | n | n | n | n | n | n
c1cc(N2CCOCC2)ccc1-c1ccc2nncn2c1 | n | 86.4 | 38.4 | 89.9 | n | n | HIF-2a inh conf=n;HIF-1a counter=n
Cc1ccc2c(c1)C(c1ccccc1)N(C(=O)c1cccc([N+](=O)[O-])c1)CC(=O)N2 (stereo not drawn) | n | n | n | n | n | n
CCCCCc1c(C)c(C#N)c2nc3ccccc3n2c1-n1ccnc1C | n | n | n | n | n | n
